An excerpt weighted towards active compounds, which were near 1.1% of everything screened.
SRC2 inh: inhibits human steroid receptor coactivator 2 | Q15596 | HEK293 GAL4-SRC2 luciferase reporter, luminescence | inhibition, % at 9 µM | hit rate 0.17% among 370,000 | AID 651957;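 active = inhibition above the mean inhibition of all tested compounds plus 3 SD, set per campaign, cut at about 52% in these data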;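 also: 0% = DMSO treated cells and 100% = cells given Gossypol at 36 µM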
LRH-1 inv ag: suppresses constitutive activity of human LRH-1; HEK293T StAR-luciferase reporter, LRH-1 transfected, 24 h; inhibition, % at 3.6 µM; hit rate 0.13% among 360,000; AID 602396;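 active = inhibition above the mean inhibition of all tested compounds plus 3 SD, cut at about 73% in these data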;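 also: 0% = DMSO wells and 100% = reporter-only cells lacking LRH-1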
GalR3 antag: human GalR3 antagonism; inhibition, % at 3 µM; hit rate 0.44% among 360,000; AID 651719; O60755; HEK293 GalR3-CNG cAMP membrane potential fluorescence; galR3 body fused to GalR1 C-terminus;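 active = inhibition above the screen-wide average plus 3 SD, cut at about 13% in these data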;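 also: forskolin and galanin both at EC90 stimulate the cells; cAMP rise reported by CNG channel membrane potential dye signal; 0% = forskolin plus galanin with DMSO and 100% = forskolin alone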
SRC1 inh: inhibits human SRC1 coactivator. HEK293 GAL4-SRC1 luciferase reporter, luminescence. inhibition, % at 3.6 µM. hit rate 0.12% among 360,000. AID 588354;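 active = inhibition above the campaign mean plus 3 SD, with each screening campaign given its own cutoff, cut at about 60% in these data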;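 also: 0% = DMSO treated cells and 100% = gossypol at 36 µM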
NR2F2 inh: blocks human COUP-TFII nuclear receptor. P24468. HEK293T NGFI-A luciferase reporter, luminescence. inhibition, % at 8.6 µM. hit rate 0.7% among 370,000. AID 686940;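 active = inhibition above a per-plate cutoff, mean inhibition of test wells between control levels plus 3 SD, cut at about 38% in these data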;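 also: cells cotransfected with COUP-TFII expression vector driving the NGFI-A reporter; 0% = median of COUP-TF2 test wells and 100% = reporter-only cells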
SRC3 inh: human NCOA3 inhibition; Q9Y6Q9; HEK293 GAL4-SRC3 luciferase reporter, luminescence; inhibition, % at 3.6 µM; hit rate 0.17% among 360,000;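 active = inhibition above a per-campaign cutoff, the mean of all compounds plus 3 SD, cut at about 60% in these data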;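 also: 0% = DMSO-treated cells and 100% = gossypol-treated cells at 36 µM; higher means less SRC3-driven luciferase light from the GAL4 reporter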
Target sequence (Q9Y6Q9 whole entry, looked up, the tested form may be a part): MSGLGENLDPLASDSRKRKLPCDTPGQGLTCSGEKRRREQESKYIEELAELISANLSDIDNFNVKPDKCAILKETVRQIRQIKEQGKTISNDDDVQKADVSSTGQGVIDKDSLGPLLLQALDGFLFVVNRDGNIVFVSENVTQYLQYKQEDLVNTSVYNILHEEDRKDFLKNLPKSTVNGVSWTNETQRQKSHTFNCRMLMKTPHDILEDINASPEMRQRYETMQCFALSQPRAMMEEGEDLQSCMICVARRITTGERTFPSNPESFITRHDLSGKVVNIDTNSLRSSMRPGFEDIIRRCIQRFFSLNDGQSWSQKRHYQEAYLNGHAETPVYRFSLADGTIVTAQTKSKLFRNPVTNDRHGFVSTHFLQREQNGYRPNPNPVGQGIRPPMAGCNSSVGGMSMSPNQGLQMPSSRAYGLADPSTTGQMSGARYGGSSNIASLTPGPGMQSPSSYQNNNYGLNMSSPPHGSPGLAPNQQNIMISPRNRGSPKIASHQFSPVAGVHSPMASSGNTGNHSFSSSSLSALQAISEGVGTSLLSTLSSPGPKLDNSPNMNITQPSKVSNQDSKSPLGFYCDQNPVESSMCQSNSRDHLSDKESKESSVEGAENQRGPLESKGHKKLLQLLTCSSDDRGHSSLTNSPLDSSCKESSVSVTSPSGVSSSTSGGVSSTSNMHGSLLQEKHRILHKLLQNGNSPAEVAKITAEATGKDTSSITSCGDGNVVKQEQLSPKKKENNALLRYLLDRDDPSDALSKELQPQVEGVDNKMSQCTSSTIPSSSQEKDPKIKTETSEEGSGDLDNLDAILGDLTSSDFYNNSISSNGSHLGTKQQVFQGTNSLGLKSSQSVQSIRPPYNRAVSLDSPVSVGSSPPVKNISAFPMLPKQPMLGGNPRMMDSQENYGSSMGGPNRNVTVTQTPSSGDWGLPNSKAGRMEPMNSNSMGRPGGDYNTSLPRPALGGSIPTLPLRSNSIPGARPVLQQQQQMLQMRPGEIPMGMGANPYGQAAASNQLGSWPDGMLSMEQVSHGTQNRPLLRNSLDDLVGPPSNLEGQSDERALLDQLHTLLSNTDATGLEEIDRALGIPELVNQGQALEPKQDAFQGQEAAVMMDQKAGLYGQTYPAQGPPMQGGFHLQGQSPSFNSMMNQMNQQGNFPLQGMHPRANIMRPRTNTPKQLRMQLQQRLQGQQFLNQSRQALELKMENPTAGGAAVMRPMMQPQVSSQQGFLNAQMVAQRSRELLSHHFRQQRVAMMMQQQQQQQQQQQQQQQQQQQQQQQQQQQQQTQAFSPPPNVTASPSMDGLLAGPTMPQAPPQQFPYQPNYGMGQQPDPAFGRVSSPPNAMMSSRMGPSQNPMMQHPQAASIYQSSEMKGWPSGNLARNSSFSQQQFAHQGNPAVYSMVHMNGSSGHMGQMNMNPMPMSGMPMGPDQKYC
GalR3 antag conf: confirmation of human galanin receptor 3 antagonists; shares compounds with GalR3 antag; HEK293 GalR3 CNG cAMP biosensor, membrane potential fluorescence; galR3 fused to GalR1 carboxy tail; challenged with forskolin and galanin at EC90; inhibition, % at 3 µM; hit rate 59% among 1,600; AID 652245;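 active = inhibition above the primary screen's cutoff, the mean inhibition of all screened compounds plus 3 SD, cut at about 13% in these data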;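 also: 0% = forskolin plus galanin and 100% = forskolin alone with DMSO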
CNG parental: acts as nonspecific agonist in parental HEK-CNG cells. shares compounds with GalR3 antag. hit rate 10% among 1,600. HEK293-CNG parental cells, cAMP membrane potential fluorescence; normalised: DMSO wells 0%, forskolin wells 100%. AID 652268. activation, % at 3 µM; in the data active = activation above about 1.3%
VP16 Luc counter: inhibits VP16 reporter, flagging COUP-TFII antagonist hits. shares compounds with NR2F2 inh. inhibition, % at 8.5 µM. HEK293 Gal4-VP16 luciferase reporter, luminescence. AID 687007. hit rate 25% among 2,500; in the data active = inhibition above about 13%
COUP-TFII conf: COUP-TFII (NR2F2) inhibition, confirmation assay; shares compounds with NR2F2 inh; HEK293 NGFI-A luciferase reporter, luminescence; inhibition, % at 8.5 µM; hit rate 45% among 2,500; AID 687008;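 active = mean inhibition over three repeats above a set limit taken from the earlier primary screen, cut at about 38% in these data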;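 also: 100% = cells given the luciferase reporter alone without the COUP-TF2 vector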
* marks the source's active call; other numbers are inactive results.

Results for CC(C)Cc1ccc(C(C)C(=O)Nc2ccccc2O)cc1 (configuration not stated) ?
SRC2 inh: 33; LRH-1 inv ag: 34; GalR3 antag: -1; SRC1 inh: 13; NR2F2 inh: 49*; SRC3 inh: 15; VP16 Luc counter: 7; COUP-TFII conf: 50*

Results for Cc1ccc(-c2csc(NC(=O)C3CCN(S(=O)(=O)c4cccs4)CC3)n2)cc1 ?
SRC2 inh: 0; LRH-1 inv ag: 42; GalR3 antag: 101*; SRC1 inh: 23; NR2F2 inh: 69*; SRC3 inh: 26; GalR3 antag conf: 104*; CNG parental: 0; VP16 Luc counter: -6; COUP-TFII conf: 50*

What do the screens show for `COc1ccc(/C=C2/SC(=S)N(CCC(=O)O)C2=O)cc1`?
SRC2 inh: 84*; LRH-1 inv ag: 20; GalR3 antag: -2; SRC1 inh: 49; NR2F2 inh: 46*; SRC3 inh: 48; VP16 Luc counter: 12; COUP-TFII conf: 56*

How did CCCCCn1c(=O)[nH]c2cc(C(=O)N3CCN(Cc4ccc5c(c4)OCO5)CC3)ccc2c1=O do in these assays?
SRC2 inh: 14; LRH-1 inv ag: 44; GalR3 antag: 99*; SRC1 inh: 15; NR2F2 inh: 58*; SRC3 inh: 10; GalR3 antag conf: 106*; CNG parental: -1; VP16 Luc counter: 2; COUP-TFII conf: 64*

How did COc1ccccc1CNC(=O)C1CC(c2ccccc2[N+](=O)[O-])=NO1 (configuration not stated) do in these assays?
SRC2 inh: -3; LRH-1 inv ag: 11; SRC1 inh: -6; NR2F2 inh: 0; SRC3 inh: -26; GalR3 antag conf: 9; CNG parental: 0

What do the screens show for `Cc1oc2cc3oc(=O)c(CCC(=O)N4CCC(C(=O)O)(c5ccccc5)CC4)c(C)c3cc2c1C`?
SRC2 inh: 3; LRH-1 inv ag: 17; GalR3 antag: -1; SRC1 inh: 16; NR2F2 inh: -5; SRC3 inh: 11

How did CN(C)CCCNS(=O)(=O)c1ccc(N2CCN(Cc3ccc4c(c3)OCO4)CC2)c([N+](=O)[O-])c1 do in these assays?
SRC2 inh: 9; LRH-1 inv ag: 7; GalR3 antag: 57*; SRC1 inh: 0; NR2F2 inh: 40*; SRC3 inh: 12; GalR3 antag conf: 95*; CNG parental: 0; VP16 Luc counter: 1; COUP-TFII conf: 9

Results for CSc1ccccc1NC(=O)COc1ccc(Cl)cc1Cl ?
SRC2 inh: -26; LRH-1 inv ag: -18; GalR3 antag: -6; SRC1 inh: -27; NR2F2 inh: 3; SRC3 inh: -24

Results for Cc1ccc(S(=O)(=O)N2CCC(c3nc4ccccc4o3)CC2)s1 ?
SRC2 inh: -6; NR2F2 inh: -21

Results for CCOC(=O)CSc1nc2sc(C)c(C)c2c(=O)[nH]1 ?
SRC2 inh: 0; LRH-1 inv ag: -13; GalR3 antag: -4; SRC1 inh: 10; NR2F2 inh: 5; SRC3 inh: -1

Results for CCOC(=O)[C@@]12CN(C(=O)OC(C)(C)C)CC=C1N(Cc1ccc(OC)cc1)C(=O)[C@H]2CC(=O)NCc1cccs1 ?
SRC2 inh: -5; NR2F2 inh: 5

What do the screens show for `CC(C)CC(=O)/C(=C/c1ccc(N(C)C)cc1)n1cncn1`?
SRC2 inh: 6; LRH-1 inv ag: 10; GalR3 antag: -9; SRC1 inh: 11; NR2F2 inh: 12; SRC3 inh: 5

How did O=C(Nc1ccc(F)cc1)c1ccc(CN2CCc3ccccc3C2)cc1 do in these assays?
SRC2 inh: 19; LRH-1 inv ag: 15; GalR3 antag: 103*; SRC1 inh: 20; NR2F2 inh: 45*; SRC3 inh: -2; GalR3 antag conf: 104*; CNG parental: 0; VP16 Luc counter: -41; COUP-TFII conf: 34

Results for Clc1ccc([C@H]2OC[C@@]3(CNCc4ccccc4)CS[C@H](c4ccc(Cl)cc4)N23)cc1 ?
NR2F2 inh: -2

Results for Cc1ccc(NC(=O)c2cnn(-c3ccccc3)c2C)cc1 ?
SRC2 inh: -9; LRH-1 inv ag: -184; GalR3 antag: -10; SRC1 inh: -110; NR2F2 inh: -27; SRC3 inh: -84

What do the screens show for `CCn1cc(C(=O)NC2CCCc3c2cnn3-c2cccc(C)c2C)cn1` (configuration not stated)?
SRC2 inh: 13; LRH-1 inv ag: -1; GalR3 antag: 97*; SRC1 inh: -26; NR2F2 inh: 64*; SRC3 inh: -111; GalR3 antag conf: 114*; CNG parental: 0; VP16 Luc counter: -4; COUP-TFII conf: 50*

What do the screens show for `Cc1nn(CCC(=O)NNC(=O)Nc2ccccc2F)c(C)c1[N+](=O)[O-]`?
SRC2 inh: 12; NR2F2 inh: 0

How did Cc1oc(-c2ccc(Cl)cc2)nc1CN1CCCC(C(=O)NC2CC2)C1 (configuration not stated) do in these assays?
SRC2 inh: 16; LRH-1 inv ag: 7; GalR3 antag: -8; SRC1 inh: 7; NR2F2 inh: 6; SRC3 inh: -19

How did COc1cccc(CN(C)C(=O)c2ccc(OCC(=O)Nc3cccc(C(F)(F)F)c3)c(OC)c2)c1 do in these assays?
SRC2 inh: 24; LRH-1 inv ag: 36; GalR3 antag: 90*; SRC1 inh: 28; NR2F2 inh: 77*; SRC3 inh: 45; GalR3 antag conf: 94*; CNG parental: -1; VP16 Luc counter: 8; COUP-TFII conf: 76*

What do the screens show for `CCOC(=O)CSc1nc(N)c(C#N)c(-c2ccc(OCC)cc2)c1C#N`?
SRC2 inh: 7; LRH-1 inv ag: -7; GalR3 antag: -8; SRC1 inh: -1; NR2F2 inh: 10; SRC3 inh: 0

What do the screens show for `COc1ccc(CCNc2ncnc3sccc23)cc1OC`?
SRC2 inh: 25; LRH-1 inv ag: 36; GalR3 antag: 73*; SRC1 inh: 13; NR2F2 inh: 74*; SRC3 inh: 34; GalR3 antag conf: 129*; CNG parental: 0; VP16 Luc counter: 10; COUP-TFII conf: 77*

Assay outcomes as filed in PubChem BioAssay.
